From PubChem
NPC1 promoter act = activators of NPC1 promoter; Huh7 NPC1 promoter luciferase reporter, 24 h; Potency, µM (doses to about 9.22 µM), for inactives: top-dose activation, usual class: activators; hit rate 2.4% among 320,000; AID 485313; also: % of control where 0% means no effect; nearly all actives have a fitted effect of over 60% in size
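Stably transfected Huh7 (NPC1 promoter→luciferase), 1500 cells/well in Opti-MEM + 10% FBS, 2 h settle, then compound 24 h at 37 °C. Luminescence after 10 min with Amplite reagent.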
SMN2 splice up = SMN2 splice variant enhancement | hit rate 2.8% among 210,000 | Potency, µM (titrated, usually from 46.1 µM), for inactives: at the top dose activity change, positive = activation, actives largely listed as activators | AID 1458 | HEK293 SMN2-luciferase splicing reporter, luminescence, 30-36 h; also: % of control where 0% means no effect; nearly all actives have a fitted effect of over 55% in size
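qHTS luciferase splicing reporter: luminescence rises when SMN2 exon 7 is included in transfected HEK293 cells. Compound exposure lasted 30-36 h at 37C, with 4.5 mM final sodium butyrate as control, followed by a ONE-Glo read.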
ELG1 genotoxic = genotoxicity induction in ELG1-luciferase HEK293T cells; HEK293T ELG1-luciferase reporter, luminescence, 16 h; Potency, µM (highest dose often 46 µM), inactives show at the highest dose activity change, positive = activation, most hits filed as activators; hit rate 1.3% among 330,000; also: % of control where 0% means no effect; nearly all actives have a fitted effect of over 60% in size
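DMSO vehicle served as control against compound-treated ELG1-luciferase HEK293T cells; exposure lasted 16 hr at 37 °C and 5% CO2, followed by ONE-Glo luminescence detection after 30 min.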
FLuc modulator = inhibits or activates purified firefly luciferase, miR-21 counter-screen; P08659; purified FLuc, Km substrates, luminescence inhibition; Potency, µM (series often up to 57.5 µM), inactives show top-dose activity change, negative = inhibition, actives largely listed as inhibitors; hit rate 6.9% among 360,000;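 also: plate controls were vehicle for no effect and reference inhibitor for full effect; nearly all actives have a fitted effect of over 55% in size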
Target sequence (P08659 whole entry, looked up): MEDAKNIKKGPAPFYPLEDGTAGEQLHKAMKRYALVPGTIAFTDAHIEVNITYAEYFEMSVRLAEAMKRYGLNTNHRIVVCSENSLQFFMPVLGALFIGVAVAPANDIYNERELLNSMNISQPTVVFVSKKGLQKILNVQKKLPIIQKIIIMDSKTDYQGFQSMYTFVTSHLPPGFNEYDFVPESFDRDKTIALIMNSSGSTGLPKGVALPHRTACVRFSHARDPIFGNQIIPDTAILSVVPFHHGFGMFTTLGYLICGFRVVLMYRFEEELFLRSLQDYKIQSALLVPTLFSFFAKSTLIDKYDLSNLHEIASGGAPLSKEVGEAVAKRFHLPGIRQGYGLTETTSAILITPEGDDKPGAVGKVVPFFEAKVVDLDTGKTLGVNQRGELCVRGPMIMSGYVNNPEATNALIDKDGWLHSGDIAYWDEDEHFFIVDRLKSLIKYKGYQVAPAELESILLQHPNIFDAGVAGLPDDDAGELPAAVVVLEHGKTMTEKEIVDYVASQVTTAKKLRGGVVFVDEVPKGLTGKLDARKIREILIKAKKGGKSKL
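Purified P. pyralis luciferase, 10 nM final, with Km-level 10 uM D-luciferin and 10 uM ATP in 50 mM Tris acetate pH 7.5, 10 mM Mg acetate, 0.01% Tween-20, 0.05% BSA; 6-point qHTS titration about 60 µM downward; luminescence read.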
Rab9 promoter act = Rab9 promoter activation; hit rate 2.8% among 320,000; AID 485297; Potency, µM (highest dose often 9.22 µM), for inactives: at the highest dose activation, negative = inhibition, actives largely listed as activators; Huh7 Rab9 promoter-luciferase reporter, luminescence, 24 h; also: % of control where 0% means no effect; nearly all actives have a fitted effect of over 60% in size
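Cell-based reporter: Huh7 stable for Rab9 promoter-driven luciferase, plated in reduced-serum medium with 10% FBS at 1500 cells/well, compound-treated 24 h at 37 °C, luminescence read after 10 min reagent.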
The depositor's hits bear a star; ? = inconclusive; / = no result given; [ ] = remark or other dose. This is a sample that favours compounds with a hit; in the whole collection about 7.4% have one here. Calls follow the shape of the dose curve; as a rule, active = well fitted curve in the direction sought with a large enough effect; inconclusive = small, poorly fitted or top-dose-only effect, or another doubt; inactive = no such curve, though single readings can be large; an effect the other way counts as inactive or inconclusive. Potency is read from the fitted curve at half-maximal effect.

SMILES | NPC1 promoter act | SMN2 splice up | ELG1 genotoxic | FLuc modulator | Rab9 promoter act
O=C(NCCS(=O)(=O)NCc1ccccc1Cl)c1ccc2c(c1)OCO2 | -2.9% | / | 3.4% | -0.9% | -0.8%
Cc1ccc(Nc2cc(C(=O)NCCCN3CCOCC3)c3ccccc3n2)cc1C | 15.7% | / | -0.1% | 12µM* | -3.8%
Cc1cccc(NC(=O)CCCNC(=O)c2ccc(Cl)cc2)n1 | -2.2% | / | -2.3% | 2.3% | 1.4%
CN(C)c1ccc(-c2nc3ccccn3c2/N=C/c2ccc(Br)cc2)cc1 | ? | 3.16µM* | ? | 0.601µM* | ?
COC(=O)Cc1ccc(NC(=S)Nc2cccc(C)n2)cc1 | -6.6% | / | -4.1% | ? | -2.8%
CC(C)c1ccc(/C=N/NC(=O)c2ccccn2)cc1 | 0.141µM* | / | ? | 0.379µM* | 0.316µM*
O=C(NOC(=O)c1ccccc1Cl)c1cccs1 | 1.7% | 2.1% | -7.0% | -18.0% | -0.7%
COC(=O)/C=c1\[nH]c2nnc(C)n2c1=O | -0.8% | / | -3.4% | 2.6% | -6.1%
O=C(Nc1ccc(NC(=S)NC(=O)c2cccs2)cc1)c1ccccc1 | -2.6% | 1.8% | 7.7% | 1.8% | 2.1%
COc1cccc(CNC(=O)CCC2CCCN(C(=O)c3cc4ccccc4o3)C2)c1 (stereo not given) | ? | / | 10.7% | 13.5µM* | 4.47µM*
Oc1ccc(-c2nc(-c3ccc(O)c(O)c3)cs2)cc1 | -4.0% | 20µM* | ? | 15.1µM* | 4.8%
CCOC(=O)CC(=O)CSc1nc(N)c(C#N)c(-c2ccc(F)cc2)c1C#N | -1.6% | / | -6.3% | -0.7% | 12.8%
Cc1cccc(-c2nn(-c3ccccc3)cc2C(=O)N(C)CC(=O)Nc2ccc(N3CCOCC3)cc2)c1 | 0.7% | / | -4.4% | -5.3% | -3.2%
Cc1ccc(NC(=O)Cc2coc3c(C)c(C)ccc23)c(C)c1 | / | 2.6% | / | -0.9% | /
COc1cc2c(cc1OC)C(c1ccc(-c3ccccc3Cl)o1)=NCC2 | 17.3% | -38.4% | 11.1% | 2.13µM* | -2.0%
O=C(Cc1ccc(F)cc1)Nc1cccc(-c2cn3c(n2)SCC3)c1 | -0.4% | -45.7% | 0.4% | ? | 0.0%
O=c1[nH]c(=O)n([C@H]2C[C@@H](O)[C@@H](CO)O2)cc1C=CBr | 3.5%[46.1 µM] | / | / | / | 0.4%[46.1 µM]
Cc1ccsc1C1C(C#N)=C(N)N(N(C)C)C2=C1C(=O)CC(C)(C)C2 (stereo not given) | -0.8% | 25.1µM* | -6.9% | -0.3% | -4.0%
O=S(=O)(c1cccs1)N1CCCc2cccc(O)c21 | 7.5% | 9.2% | 4.8% | 19µM* | 3.55µM*
O=C(Nc1ccc(Cl)cc1)OCc1ccccn1 | 2.51µM* | 12.6µM* | 17.7% | 12µM* | 2.24µM*
O=C(COC(=O)COc1cccc(Br)c1)Nc1c(Cl)cccc1Cl | 1.6% | 18.5% | -0.3% | -2.0% | -0.3%
C/C(=N/NC(=O)c1ccc(C)s1)c1cccc(NC(=O)c2ccoc2C)c1 | 2.1% | / | -19.4% | 16.9µM* | 27.0%
O=C(O)c1ccc(COc2ccc3c(c2)CCC3)cc1 | ? | / | 8.7% | 5.36µM* | ?
COc1ccc(-c2noc(CCc3ccccc3)n2)cc1 | ? | 22.7% | ? | 15.1µM* | ?
Nc1ccccc1SCC(=O)Nc1ccc2c(c1)OCO2 | ? | / | -0.4% | 1.6% | 3.98µM*
SMILES | NPC1 promoter act | SMN2 splice up | ELG1 genotoxic | FLuc modulator | Rab9 promoter act
Cc1csc2nc(CSc3nncn3-c3ccccc3)c(Br)n12 | -3.1% | 6.7% | -0.3% | 3.6% | -0.2%
COc1ccc(C2=C/C(=C\c3ccc(OC(C)=O)cc3)C(=O)O2)cc1 | 0.9% | 12.8% | 6.3% | -8.5% | -3.5%
C=CC(C)(C)c1cc2cc3ccoc3cc2oc1=O | -3.4% | -10.6% | 4.3% | 21.3µM* | 2.3%
COc1ccc(-c2ccc(SC)nn2)cc1 | 0.501µM* | 1.78µM* | -8.3% | 1.51µM* | 0.1µM*
CCOC(=O)c1sc2nc3c(cc2c1N)COC(C)(C)C3 | 2.82µM* | 11.2µM* | ? | 6.75µM* | 2.51µM*
Clc1ccc2nc(-c3ccc(Br)s3)cn2c1 | 19.0% | 0.708µM* | 0.411µM* | 0.338µM* | ?
COc1ccccc1C(=O)c1nc2ccccc2n1C | 28.6% | / | 0.1% | 0.7% | 0.7%
O=S(=O)(O)C(c1ccccc1)[C@@H](O)c1ccccc1 (stereo not given in full) | / | -14.0%[9.22 µM] | / | / | /
O=C(COc1ccc2ccccc2c1)Nc1ccc(Br)cc1C(=O)O | -0.2% | / | -6.1% | ? | 10.0%
Cc1ccc(Cl)cc1NC(=O)Cn1c(=O)n(C(C)C)c(=O)c2oc3ccccc3c21 | / | / | / | -2.2% | /
COc1ccc(S(=O)(=O)Nc2ccc(C(N)=O)cc2)cc1C(=O)N1CCCCCC1 | -1.0% | / | 1.8% | 0.6% | -3.9%
O=C(Nc1ccccc1)c1cccc(-c2nnc(-c3ccccc3)o2)c1 | 2µM* | 1µM* | ? | -11.9% | 3.98µM*
Cc1cc(C)nc(SCCC(=O)Nc2ccccc2Cl)n1 | -3.3% | / | 1.5% | -0.4% | -11.2%
O=C(N/N=C/c1cccc(C(F)(F)F)c1)c1ccc(O)cc1 | -2.6% | 10.6% | 6.5% | 16.9µM* | 13.7%
CC(=O)c1cccc(NC(=S)NC(=O)c2ccccc2)c1 | ? | ? | ? | 7.57µM* | 2.24µM*
COc1ccccc1NC(=O)CC(c1cc(OC)c(OC)c(OC)c1)N1Cc2ccccc2C1=O (stereo not given) | / | / | / | 2.8% | /
Cc1cc(C(=O)N/N=C/c2ccc3c(c2)OCO3)c(C)o1 | ? | / | ? | 6.01µM* | 3.16µM*
Cc1ccc(Nc2ncc3c(n2)CC(C)CC3=O)c(C)c1 (stereo not given) | 27.1% | / | 7.3µM* | 7.57µM* | ?
Cc1ccc(-n2ncc3c(SCc4ccccc4)ncnc32)cc1 | 3.98µM* | 11.2µM* | ? | 10.7µM* | ?
Cc1csc(NC(=O)/C=C/c2ccco2)n1 | 12.9% | 15.8µM* | ? | 6.75µM* | 2.82µM*
CC(=O)c1cccc(NC(=O)c2sc(-n3nc(C)c(Cc4ccc5c(c4)OCO5)c3C)nc2C)c1 | / | / | / | 4.6% | /
COc1ccc(C(=O)Nc2ccccc2C(=O)O)cc1Cl | ? | -2.1%[1.84 µM] | ? | 5.36µM* | 3.55µM*
Cn1c(SCc2ccc(F)cc2)nnc1-c1cnccn1 | 23.5% | / | 10.2% | -18.0% | 27.5%
COCCNC(=O)CCCn1c(SCC(=O)Nc2ccc(F)cc2)nc2c(sc3ccccc32)c1=O | / | -2.8% | / | 1.3% | /
COC(=O)c1c(NC(=O)C2(C)Cc3ccccc3C(=O)O2)sc2c1CCCC2 (stereo not given) | -2.2% | -31.8% | -5.0% | 0.4% | 1.1%
NC(=O)COc1ccc(C(=O)/C=C2/C(=O)Nc3ccccc32)cc1 | 2.9% | / | 15.0% | 10.7µM* | -4.9%
Cc1cc(C(=O)CN2CCC(C)CC2)c(C)n1-c1ccc(F)cc1 | ? | 12.6µM* | ? | 9.53µM* | 1.41µM*
CN(C)/C=C1\SC(=S)N(c2ccc(F)cc2)C1=O | 10.5% | / | 11.8% | -15.2% | 20.3%
O=C(NCCc1ccccc1)c1ccccc1NC(=O)C1CCCO1 (stereo not given) | 1.41µM* | 3.55µM* | ? | ? | 1.26µM*
CS(=O)(=O)N1CCC[C@@]2(CCN(C(=O)Nc3cccc(C#N)c3)C2)C1 | / | -6.9% | / | / | /
